Experimental data taken from PubChem BioAssay AID1159580 (chemical genetic matrix, 2015).
Among all 5,500 compounds or so, about 2,000 (36%) were called active. Another 18% or so got no clear call; they are omitted. Cut-off read from the data, not from the text of the source: active = normalized growth mostly below about 0.91 (no sharp cut-off); inconclusive = no clear call, values can overlap the other calls; inactive = mostly above about 0.92. This is one part of the list.

Assay: chemical genetic growth profiling, strain panel (AID 1159580);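 note: tested at 20 µM; growth read once vehicle control cultures reached saturation at 30 °C; 1 = growth at the plate median or of vehicle wells; lower values mean less growth of the strain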
Conditions: growth OD
[1] = S. cerevisiae deletion strains, locus YAL013W, strain DEP1, active compounds read low
[2] = S. cerevisiae deletion strains, locus YGR078C, strain PAC10, active compounds read low
[3] = S. cerevisiae deletion strains, locus YGR229C, strain SMI1, active compounds read low
[4] = S. cerevisiae deletion strains, locus YJR075W, strain HOC1, active compounds read low
[5] = S. cerevisiae deletion strains, locus YNL153C, strain GIM3, active compounds read low
[6] = S. cerevisiae deletion strains, locus YNL322C, strain KRE1, active compounds read low
[7] = S. cerevisiae deletion strains, locus YAL040C, strain CLN3, active compounds read low
[8] = S. cerevisiae deletion strains, locus YCL061C, strain MRC1 (second series), active compounds read low
[9] = S. cerevisiae deletion strains, locus YER002W, strain NOP16, active compounds read low
[10] = S. cerevisiae deletion strains, locus YNL175C, strain NOP13, active compounds read low
[11] = S. cerevisiae deletion strains, locus YNL197C, strain WHI3, active compounds read low
[12] = S. cerevisiae deletion strains, locus YNL224C, strain SQS1, active compounds read low
[13] = S. cerevisiae deletion strains, locus YOR083W, strain WHI5 (second series), active compounds read low

Measured: normalized growth

COP(=O)(NC(C)=O)SC (centres undefined)
inactive: [1] 1.01 | S. cerevisiae deletion strains, locus YBR021W, strain FUR4, active compounds read low 1 | S. cerevisiae deletion strains, locus YBR229C, strain ROT2, active compounds read low 1.01 | S. cerevisiae deletion strains, locus YCL029C, strain bik1, active compounds read low 1 | S. cerevisiae deletion strains, locus YDL035C, strain GPR1, active compounds read low 1.01 | S. cerevisiae deletion strains, locus YDL074C, strain BRE1, active compounds read low 1.04 | S. cerevisiae deletion strains, locus YDL101C, strain DUN1, active compounds read low 1.01 | S. cerevisiae deletion strains, locus YDL134C, strain PPH21, active compounds read low 1.01 | S. cerevisiae deletion strains, locus YDL185W, strain tfp1, active compounds read low 1 | S. cerevisiae deletion strains, locus YDL192W, strain arf1, active compounds read low 0.996 | S. cerevisiae deletion strains, locus YDR101C, strain arx1, active compounds read low 1 | S. cerevisiae deletion strains, locus YDR150W, strain NUM1, active compounds read low 0.997 | S. cerevisiae deletion strains, locus YDR162C, strain NBP2, active compounds read low 1.04 | S. cerevisiae deletion strains, locus YDR318W, strain mcm21, active compounds read low 0.996 | S. cerevisiae deletion strains, locus YDR388W, active compounds read low 0.983 | S. cerevisiae deletion strains, locus YDR502C, strain sam2, active compounds read low 0.996 | S. cerevisiae deletion strains, locus YEL061C, strain CIN8, active compounds read low 1 | S. cerevisiae deletion strains, locus YER110C, active compounds read low 0.994 | S. cerevisiae deletion strains, locus YER155C, strain BEM2, active compounds read low 1.01 | S. cerevisiae deletion strains, locus YER167W, strain BCK2, active compounds read low 0.989 | S. cerevisiae deletion strains, locus YGL078C, strain dbp3, active compounds read low 0.994 | S. cerevisiae deletion strains, locus YGL086W, strain mad1, active compounds read low 0.994 | S. cerevisiae deletion strains, locus YGL248W, strain PDE1, active compounds read low 1 | [2] 1.04 | S. cerevisiae deletion strains, locus YGR135W, strain pre9, active compounds read low 1 | [3] 1.04 | S. cerevisiae deletion strains, locus YGR252W, strain gcn5, active compounds read low 0.976 | S. cerevisiae deletion strains, locus YHR030C, strain SLT2, active compounds read low 1.01 | S. cerevisiae deletion strains, locus YHR079C, strain IRE1 (second series), active compounds read low 0.998 | S. cerevisiae deletion strains, locus YHR094C, strain hxt1, active compounds read low 0.991 | S. cerevisiae deletion strains, locus YHR129C, strain ARP1, active compounds read low 1.01 | S. cerevisiae deletion strains, locus YHR200W, strain rpn10, active compounds read low 1 | S. cerevisiae deletion strains, locus YIL066C, strain RNR3, active compounds read low 1.04 | S. cerevisiae deletion strains, locus YIL073C, strain SPO22, active compounds read low 1.03 | S. cerevisiae deletion strains, locus YIL125W, strain kgd1, active compounds read low 0.997 | S. cerevisiae deletion strains, locus YIR030C, strain dcg1, active compounds read low 1 | S. cerevisiae deletion strains, locus YJL095W, strain BCK1, active compounds read low 1.01 | S. cerevisiae deletion strains, locus YJL134W, strain LCB3, active compounds read low 1 | S. cerevisiae deletion strains, locus YJL168C, strain set2, active compounds read low 0.989 | S. cerevisiae deletion strains, locus YJL187C, strain SWE1 (second series), active compounds read low 1.01 | S. cerevisiae deletion strains, locus YJR043C, strain POL32, active compounds read low 1.02 | [4] 1.03 | S. cerevisiae deletion strains, locus YKL009W, strain mrt4, active compounds read low 1.01 | S. cerevisiae deletion strains, locus YKL068W, active compounds read low 1.01 | S. cerevisiae deletion strains, locus YKL085W, strain MDH1 (second series), active compounds read low 0.997 | S. cerevisiae deletion strains, locus YKL085W, strain MDH1, active compounds read low 0.997 | S. cerevisiae deletion strains, locus YKL190W, strain CNB1, active compounds read low 1.03 | S. cerevisiae deletion strains, locus YKR001C, strain vps1, active compounds read low 0.996 | S. cerevisiae deletion strains, locus YLR039C, strain RIC1, active compounds read low 1.05 | S. cerevisiae deletion strains, locus YLR058C, strain SHM2, active compounds read low 1.01 | S. cerevisiae deletion strains, locus YLR102C, strain apc9, active compounds read low 0.994 | S. cerevisiae deletion strains, locus YLR262C, strain YPT6, active compounds read low 1.02 | S. cerevisiae deletion strains, locus YLR268W, strain sec22, active compounds read low 0.999 | S. cerevisiae deletion strains, locus YLR330W, strain CHS5, active compounds read low 1.01 | S. cerevisiae deletion strains, locus YLR342W, strain FKS1 (second series), active compounds read low 1.01 | S. cerevisiae deletion strains, locus YLR371W, strain rom2, active compounds read low 1 | S. cerevisiae deletion strains, locus YLR418C, strain cdc73, active compounds read low 0.998 | S. cerevisiae deletion strains, locus YML016C, strain PPZ1, active compounds read low 1.01 | S. cerevisiae deletion strains, locus YML032C, strain rad52, active compounds read low 0.999 | S. cerevisiae deletion strains, locus YML124C, strain tub3, active compounds read low 0.997 | S. cerevisiae deletion strains, locus YMR078C, strain ctf18, active compounds read low 0.995 | S. cerevisiae deletion strains, locus YMR223W, strain ubp8, active compounds read low 1 | S. cerevisiae deletion strains, locus YMR263W, strain SAP30, active compounds read low 1.04 | S. cerevisiae deletion strains, locus YMR307W, strain GAS1, active compounds read low 1.05 | S. cerevisiae deletion strains, locus YNL067W, strain RPL9B, active compounds read low 1.03 | S. cerevisiae deletion strains, locus YNL128W, strain TEP1, active compounds read low 1.01 | [5] 1.02 | S. cerevisiae deletion strains, locus YNL233W, strain BNI4, active compounds read low 1.01 | S. cerevisiae deletion strains, locus YNL250W, strain rad50, active compounds read low 0.986 | S. cerevisiae deletion strains, locus YNL271C, strain bni1, active compounds read low 0.993 | S. cerevisiae deletion strains, locus YNL298W, strain CLA4, active compounds read low 0.995 | S. cerevisiae deletion strains, locus YNL307C, strain MCK1, active compounds read low 0.995 | [6] 1.01 | S. cerevisiae deletion strains, locus YNR052C, strain pop2, active compounds read low 0.998 | S. cerevisiae deletion strains, locus YOL006C, strain TOP1, active compounds read low 1.05 | S. cerevisiae deletion strains, locus YOL012C, strain htz1 0.88 | S. cerevisiae deletion strains, locus YOL147C, strain pex11, active compounds read low 0.988 | S. cerevisiae deletion strains, locus YOR061W, strain CKA2, active compounds read low 1.01 | S. cerevisiae deletion strains, locus YOR069W, strain VPS5, active compounds read low 1.01 | S. cerevisiae deletion strains, locus YOR136W, strain idh2, active compounds read low 1 | S. cerevisiae deletion strains, locus YOR144C, strain elg1, active compounds read low 0.995 | S. cerevisiae deletion strains, locus YOR184W, strain ser1, active compounds read low 1.01 | S. cerevisiae deletion strains, locus YOR316C, strain cot1, active compounds read low 0.999 | S. cerevisiae deletion strains, locus YPL055C, strain LGE1, active compounds read low 1.09 | S. cerevisiae deletion strains, locus YPL241C, strain CIN2, active compounds read low 1.01 | S. cerevisiae deletion strains, locus YPR119W, strain clb2, active compounds read low 0.993 | S. cerevisiae deletion strains, locus YPR141C, strain kar3, active compounds read low 0.994 | S. cerevisiae deletion strains, locus YPR163C, strain tif3, active compounds read low 0.998 | S. cerevisiae deletion strains, locus YPR167C, strain met16, active compounds read low 0.997 | S. cerevisiae deletion strains, strain wtn01, active compounds read low 0.993 | S. cerevisiae strains, strain wild type, active compounds read low 1.01

c1cnc2c(c1)ccc1cccnc12
inactive: [7] 1.07
active: [1] 0.0762 | [8] 0.0542 | S. cerevisiae deletion strains, locus YDR363W, strain ESC2, active compounds read low 0.0973 | [9] 0.0834 | [2] 0.109 | [4] 0.0769 | [5] 0.103 | [10] 0.0953 | [11] 0.0905 | [12] 0.123 | [6] 0.0666 | [13] 0.0868

Oc1ccccc1O
inactive: [1] 0.966 | [7] 0.983 | [8] 0.971 | [9] 1 | [3] 0.904 | [5] 1.03 | [10] 1.02 | [11] 1.02 | [12] 0.999 | [13] 1.03
